Some test systems named below: MOLT-4 leukemia; SR leukemia; OVCAR-8 ovarian; OVCAR-5 ovarian; OVCAR-4 ovarian; SK-OV-3 ovarian; IGROV1 ovarian; OVCAR-3 ovarian; HS 578T breast; NCI/ADR-RES ovarian; T-47D breast; BT-549 breast; MDA-MB-435 melanoma; SW-620 colon; MCF7 breast; HCT-116 colon; HCC-2998 colon; KM12 colon; RPMI-8226 leukemia.
Common to all, as to test: NCI-60 one-dose screen, 48 h (100 = growth as untreated, 0 = no growth, -100 = all killed)
Common to all, as to conditions: 10 µM unless noted

Compounds without any hit were thinned out: in the full panel of roughly 83,000, 20% have a hit.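 Negative percent growth values reflect cell death: -40 means 40% of the cells present at the start died, and -100 means all died.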 A number with no mark means an inactive call. The source made the active and inactive calls. Rule for the calls: active = growth percent below 10; inactive = the rest.

Growth data for 9 compounds are collected here from PubChem BioAssay (NCI).

With `O=C1OCC2=C1C(c1ccccc1)c1cc3c(cc1N2)OCO3` (stereo not drawn), the growth in the assay with MOLT-4 leukemia is 21.2%; with SR leukemia, 8.69% (active); in the assay on OVCAR-8 ovarian, 5.45% (active); in the assay on OVCAR-5 ovarian, 43.5%; in the assay on OVCAR-4 ovarian, 41.4%; in the assay with SK-OV-3 ovarian it was 2.36% (active). Moreover, the growth with IGROV1 ovarian was 36.4%; in the assay with OVCAR-3 ovarian, -46% (active); in the assay with HS 578T breast, 43.2%; in the assay on NCI/ADR-RES ovarian, -0.134% (active); in the assay on T-47D breast, 62.6%; in the assay on BT-549 breast, -5.6% (active). In addition, the growth with MDA-MB-435 melanoma is -24.9% (active); with SW-620 colon, 27.8%; in the assay with MCF7 breast it was 15.9%; in the assay on HCT-116 colon, 4.53% (active); with HCC-2998 colon, 3.21% (active); in the assay with KM12 colon, -32% (active).
As to `CCOP(=O)(Cc1ccc(C#N)cc1)OCC`, the growth with MOLT-4 leukemia was 94.8%; with SR leukemia, 89%; with OVCAR-8 ovarian, 94.3%; in the assay with OVCAR-5 ovarian it was 106%; with OVCAR-4 ovarian it was 104%; in the assay with SK-OV-3 ovarian it was 102%. In addition, the growth with IGROV1 ovarian was 118%; in the assay with OVCAR-3 ovarian, 110%; with HS 578T breast it was 105%; with NCI/ADR-RES ovarian, 108%; in the assay with T-47D breast, 101%; in the assay on BT-549 breast it was 109%. In addition, the growth in the assay with MDA-MB-435 melanoma is 114%; in the assay on SW-620 colon, 99.9%; in the assay with MCF7 breast, 88.6%; in the assay with HCC-2998 colon, 110%; in the assay on KM12 colon it was 107%.
On to `C=C(C)[C@@]12OC3(/C=C/C=C/CCCCC)O[C@@H]1[C@@H]1[C@@H]4O[C@]4(CO)[C@@H](O)[C@]4(O)C(=O)C(C)=C[C@H]4[C@@]1(O3)[C@H](C)[C@H]2OC(=O)c1ccccc1`, for which the growth is 31.2% in the assay on MOLT-4 leukemia; 67.2% in the assay with SR leukemia; 82.6% in the assay on OVCAR-8 ovarian; 107% in the assay with OVCAR-5 ovarian; 72.2% in the assay with OVCAR-4 ovarian; 102% with SK-OV-3 ovarian. Also, the growth with IGROV1 ovarian is 52.3%; in the assay on OVCAR-3 ovarian, 61.6%; in the assay on HS 578T breast, 4% (active); in the assay with NCI/ADR-RES ovarian it was 69.4%; with T-47D breast, 81.7%; in the assay on BT-549 breast, 83%. Besides, the growth is 40.5% with MDA-MB-435 melanoma; 58.9% in the assay on SW-620 colon; 38.7% in the assay on MCF7 breast; 49.7% in the assay on HCT-116 colon; -3.12% (active) in the assay on HCC-2998 colon; 9.5% (active) with KM12 colon.
On to `CC(=O)O[C@H](C[C@H](C(C)C)N(C)C(=O)[C@@H](NC(=O)[C@H]1CCCCN1C)C(C)C)c1nc(C(=O)NC2CCC(C(=O)O)CC2)cs1` (stereo partly drawn), for which the growth in the assay on MOLT-4 leukemia is 30.9%; in the assay with SR leukemia, 22.3%; in the assay with OVCAR-8 ovarian, 59.9%; in the assay with OVCAR-5 ovarian it was 85.7%; with OVCAR-4 ovarian, 72%; with SK-OV-3 ovarian it was 50.9%. Also, the growth with IGROV1 ovarian was 52.9%; in the assay with OVCAR-3 ovarian, 2.22% (active); in the assay with HS 578T breast, 24.2%; with NCI/ADR-RES ovarian, 96.8%; in the assay with T-47D breast, 50.4%; in the assay with BT-549 breast, 45.6%. The growth in the assay on MDA-MB-435 melanoma was -28.9% (active); in the assay on SW-620 colon, 32.6%; in the assay with MCF7 breast it was 18.5%; in the assay on HCT-116 colon, 34.8%; in the assay with HCC-2998 colon it was 83.7%; in the assay with KM12 colon, 39.2%.
Turning to `Cc1cc(NC(=O)NCc2ccc(N3C(N)=NC(N)=NC3(C)C)cc2)ccc1S(=O)(=O)F`, the growth in the assay on MOLT-4 leukemia was 42%; in the assay with SR leukemia, 4.98% (active); in the assay on OVCAR-8 ovarian, -4.46% (active); with OVCAR-5 ovarian, 10.8%; in the assay on OVCAR-4 ovarian, 39.2%; with SK-OV-3 ovarian, 64.9%. Also, the growth is -51.3% (active) in the assay on IGROV1 ovarian; 67.6% in the assay with OVCAR-3 ovarian; 68.6% in the assay with HS 578T breast; 112% in the assay on NCI/ADR-RES ovarian; 59.7% with T-47D breast; 42% with BT-549 breast. The growth in the assay with MDA-MB-435 melanoma is 32.7%; in the assay with SW-620 colon it was 23.9%; in the assay on MCF7 breast it was 23.2%; in the assay on HCT-116 colon, 23.3%; in the assay on HCC-2998 colon, 5.34% (active); in the assay on KM12 colon, 16.2%.
For `CC(C)(C)N1CC1C#N` (stereo not drawn), the growth is 98.4% in the assay with MOLT-4 leukemia; 97.6% in the assay with SR leukemia; 103% in the assay with OVCAR-8 ovarian; 99.5% in the assay on OVCAR-5 ovarian; 119% with OVCAR-4 ovarian; 101% with SK-OV-3 ovarian. In addition, the growth with IGROV1 ovarian is 103%; in the assay with HS 578T breast it was 104%; in the assay with NCI/ADR-RES ovarian it was 106%; in the assay with T-47D breast, 89.3%; in the assay with BT-549 breast, 103%; in the assay on MDA-MB-435 melanoma, 108%. For the same compound, the growth is 103% in the assay on SW-620 colon; 100% in the assay on MCF7 breast; 100% with HCT-116 colon; 98.8% in the assay with HCC-2998 colon; 99.2% in the assay on KM12 colon.
In the case of `CC(=O)O[C@H]1CC[C@]2(C)[C@H]3CC[C@]4(C)[C@@H](OC(C)=O)CC[C@H]4[C@@H]3[C@@H](C)[C@]2(O)C1`, the growth in the assay on MOLT-4 leukemia is 87.9%; with SR leukemia, 96.1%; with OVCAR-8 ovarian, 115%; with OVCAR-5 ovarian, 108%; with OVCAR-4 ovarian, 110%; in the assay with SK-OV-3 ovarian, 117%. Moreover, the growth in the assay with IGROV1 ovarian is 116%; with OVCAR-3 ovarian, 127%; in the assay on HS 578T breast, 110%; in the assay on NCI/ADR-RES ovarian, 98.9%; in the assay on T-47D breast, 106%; in the assay on BT-549 breast, 113%. Also, the growth in the assay on SW-620 colon was 104%; in the assay on MCF7 breast it was 104%; with HCT-116 colon, 98.1%; in the assay on HCC-2998 colon, 108%; in the assay on KM12 colon it was 109%.
On to `CN1CCCCC1C(C)(O)c1ccccc1` (stereo not drawn), for which the growth with MOLT-4 leukemia is 102%; in the assay on SR leukemia, 113%; in the assay on RPMI-8226 leukemia it was 114%; in the assay on OVCAR-4 ovarian, 99.8%; in the assay on SK-OV-3 ovarian it was 97.8%; in the assay with IGROV1 ovarian it was 99.8%. Moreover, the growth was 111% in the assay on OVCAR-3 ovarian; 108% in the assay with HS 578T breast; 96.1% in the assay with NCI/ADR-RES ovarian; 92.2% with T-47D breast; 87.4% in the assay with BT-549 breast; 99.2% in the assay with MDA-MB-435 melanoma. Moreover, the growth in the assay with SW-620 colon is 110%; in the assay with MCF7 breast, 85.7%; with HCT-116 colon, 93%; in the assay on HCC-2998 colon, 115%; with KM12 colon it was 106%.
Take `Cc1c2cc(Cl)c3ccccc3c2c[n+]2ccccc12`: the growth in the assay on MOLT-4 leukemia is 1.48% (active); in the assay on SR leukemia, -11.7% (active); with OVCAR-8 ovarian, -1.69% (active); with OVCAR-5 ovarian it was 77.6%; in the assay on OVCAR-4 ovarian it was 30.3%; with SK-OV-3 ovarian, 66.6%. Besides, the growth is 19.9% in the assay with IGROV1 ovarian; 4.55% (active) in the assay with OVCAR-3 ovarian; -33.2% (active) in the assay on HS 578T breast; 87.2% in the assay with NCI/ADR-RES ovarian; -27.4% (active) with T-47D breast; -6.2% (active) with BT-549 breast. Also, the growth with MDA-MB-435 melanoma is 64.9%; in the assay with SW-620 colon, 50.7%; with MCF7 breast, 26.4%; in the assay with HCT-116 colon, 48.7%; in the assay with HCC-2998 colon it was 15.3%; in the assay on KM12 colon, 39.7%.
